Screening data from PubChem.
The sample as a whole holds a higher share of hits than the screen did.
Dicer processing = inhibitors of Dicer pre-microRNA processing, primary screen, biochemical, cat-ELCCA, chemiluminescence | Endoribonuclease Dicer (Homo sapiens), Q9UPY3 | cat-ELCCA pre-miR-21 Dicer processing; stronger effect = higher value | z-score at 25 µM | 47,000 compounds, 6% hits; in the data active = z-score above about 3, passing the limit was not always enough;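 also: plate controls were vehicle for no effect and no enzyme for full effect; higher signal means more uncleaved substrate so more Dicer inhibition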
* hit, by the source's call.

SMILES	Dicer processing
Cc1nnc(SCC(=O)Nc2ccc(C(F)(F)F)cc2)n1-c1ccc(OCc2ccccc2)cc1	-0.3
Cc1ccc(C(=O)Nc2cnc3sc4ccccc4n3c2=O)cc1	-0.84
CCCN1C(=O)C(O)(CC(=O)c2ccco2)c2cc(Br)ccc21 (configuration not stated)	0.71
Cc1ccc2oc(C(=O)O)cc(=O)c2c1	2.48
CC12CN3CC(C)(CN(C1)C3c1ccc(O)c(O)c1)C2 (configuration not stated)	3.11*
CC(C)(C)c1cc2nc(C(F)(F)F)cc(Sc3ccc(Cl)cc3)n2n1	-1.37
NC(=S)N/N=C/c1cn(-c2ccccc2)nc1-c1ccccc1	6.99
CCOC(=O)c1nc2sc3c(c2c(=O)[nH]1)CCCC3	-0.09
Cc1cc2c3c(c1)c1oc(=O)cc(O)c1c(=O)n3CCC2	0.01
C=CCOc1ccc(/C(O)=C2/C(=O)C(=O)N(CCOC)C23C(=O)N(C)c2ccccc23)cc1 (configuration not stated)	-0.06
COc1ccc(/C(O)=C2/C(=O)C(=O)N(CCc3ccccc3)C2c2ccccc2)cc1 (configuration not stated)	0.83
Cn1c2c(c(=O)n(C)c1=O)CN(CCc1ccccc1)CN2	-3.72
CCS(=O)(=O)N1CCN(CC2CC=CCC2)CC1 (configuration not stated)	3.72*
O=C1CCCC2=C1C(c1ccccc1Cl)Nc1ccc(C(=O)c3ccccc3)cc1N2 (configuration not stated)	1.88
CN(C)C(=O)c1ccc2ncsc2c1	0.5
CCCCSc1sc(C(=O)O)c(-c2ccc(Cl)cc2)c1C#N	-0.42
Fc1cc2c(c(CSc3nc4ccccc4s3)c1)OCOC2	-1.26
O=C1c2oc3ccc(F)cc3c(=O)c2C(c2cccc(O)c2)N1Cc1ccc(F)cc1 (configuration not stated)	-1.16
C=CCSc1nnc(C)n1-c1ccc(OCc2ccccc2)cc1	-1
Cc1nn(C)cc1CNC(=O)c1cnn2c(C(F)(F)F)cc(-c3ccc(Br)cc3)nc12	1.31
O=C(c1nn2c(c1Br)NC(c1ccccc1)CC2C(F)(F)F)N1CCOCC1 (configuration not stated)	5.25*
O=C1/C(=C/c2cccs2)CS/C1=C/c1cccs1	-3
O=C1CC(c2ccco2)CC2=C1C(c1cccnc1)n1c(nc3ccccc31)N2 (configuration not stated)	0.79
O=C(CSc1nccc(-c2cccs2)n1)N1CCc2c([nH]c3ccccc23)C1C(F)(F)F (configuration not stated)	3.3*
O=C(Oc1cccc(Br)c1)c1ccco1	2.93
SMILES	Dicer processing
CCOc1ccc(C2C(C(=O)OC)=C(C)NC3=C2C(=O)CC(c2ccc(OC)c(OC)c2)C3)cc1 (configuration not stated)	3.19*
COc1cc(-c2ccc(/C=C/c3[nH]c(=O)[nH]c(=O)c3[N+](=O)[O-])o2)c(OC)cc1Cl	-2.27
O=C(CSc1nc2ccccc2nc1N1CCOCC1)N1CCN(c2ccccc2)CC1	2.78
CCOC(=O)C(NC(=O)c1cccc(C)c1)(Nc1cccc(C)n1)C(F)(F)F (configuration not stated)	-1.65
O=C(c1ccncc1)N1CCN(Cc2ccco2)CC1	1.25
Cc1ccc(C(=O)COC(=O)C2CCC(N3C(=O)C4CCCCC4C3=O)CC2)cc1C (configuration not stated)	-1.87
COc1ccc(C2CC(=O)C3=C(C2)Nc2nc4ccccc4n2C3c2ccco2)cc1 (configuration not stated)	-0.8
COc1ccc(-c2nc(N(C)c3ccccc3)[nH]c(=O)c2C#N)cc1	-0.19
COc1ccc(N2C(=O)C3ON(c4ccccc4)C(c4ccccc4O)C3(C)C2=O)cc1 (configuration not stated)	3.95*
CCCN(c1nc(C)cc(OC)n1)S(=O)(=O)c1ccccc1Cl	6.06*
CCOC(=O)c1c(C)csc1NC(=O)Nc1ccc(Cl)cc1	-0.9
CC(C)N1C(=O)C(O)(CC(=O)c2ccc3c(c2)OCO3)c2ccccc21 (configuration not stated)	1.86
COC(=O)C1=C(C(=O)OC)SC(=C2C(=S)C(C)(C)Nc3cc(C)ccc32)S1	-0.54
Cc1cc(C)c2oc(-c3cccc(N)c3)nc2c1	1.94
O=S(=O)(Nc1nc2ccccc2nc1NCc1ccccc1)c1ccc(Cl)cc1	6.04*
C(=N\Nc1ncnc2sc(-c3ccccc3)cc12)/c1cccs1	1.08
COc1ccc(C2Nc3c(C)cccc3-c3cc(C)nn32)cc1 (configuration not stated)	0.76
COc1ccc(Br)c(C(=O)NN)c1	0
Clc1ccc(N=Cc2c(-c3ccccc3)nc3n2CCS3)cc1	3.87*
O=c1c(Cc2ccccc2)c(O)c2cccc3c2n1CCC3	-1.03
NC(N)=NC(N)=Nc1cc(Cl)cc(Cl)c1	-0.42
O=C(Oc1ccc2c(c1)oc(=O)c1ccccc12)c1ccco1	-0.17
Brc1ccc2ncnc(NCCc3ccccc3)c2c1	2.7
O=c1[nH]c2cc3ccccc3cc2nc1-c1ccccc1NCc1ccccc1	0.02
O=C(Nc1c(-c2ccccc2)c2cc(Br)ccc2[nH]c1=O)c1ccccc1Cl	1.86
SMILES	Dicer processing
Cc1[nH]c2c(C)cccc2c(=O)c1CN1CCCCC1C (configuration not stated)	-0.72
COC(=O)c1sc(-c2ccc(Cl)cc2)cc1NC(=O)C(F)(F)F	0.16
C=CCn1c(SCC(=O)c2c(C)[nH]c3ccccc23)nnc1-c1ccccc1	1.15
COc1ccccc1/C=C/c1nc2cc(Cl)ccc2c(=O)o1	0.09
O=C(NCc1ccccc1)Nc1cc(=O)c2ccccc2o1	0.51
Cc1ccc(-c2ccc(C)cc2[N+](=O)[O-])c([N+](=O)[O-])c1	-0.74
CC1CC(=O)N(Cc2ccc(Cl)cc2)C(=O)C1	4.73*
CCOc1cc(C2C(C#N)=C(N)Oc3c2ccc2ccccc32)ccc1O (configuration not stated)	7.19*
CC(=O)c1c(C)nc(-c2ccc(C(F)(F)F)cc2)nc1SCc1ccccc1	-0.78
C=CCn1c(N)c(C(=O)NCC)sc1=S	1.97
O=c1c2cc(-c3ccccc3)sc2[nH]c(=S)n1-c1ccccc1	4.06*
O=C1CCCc2c1cnc1[nH]n(-c3ccccc3)c(=O)c21	1.08
COc1ccc(OC)c(N2C(=O)c3cccc4cccc(c34)C2=O)c1	5.7*
Oc1ccccc1C=Nc1n[nH]c2ccccc12	3.49*
Cc1ccc(C)n1-c1sc2c(c1C(=O)NNS(=O)(=O)c1ccc(C(F)(F)F)cc1)CCCC2	-0.2
Cc1cccn2cc(-c3ccc(NS(=O)(=O)c4ccc(Br)cc4)cc3)nc12	7.94*
CCSc1nc2ccccc2n1CC(N)=O	6.65*
CC(C)Sc1nnnn1-c1ccccc1	4.91*
COc1ccc(OCC(O)CNC(=S)Nc2ccccc2)cc1 (configuration not stated)	1.5
O=C(Nc1ccccc1)c1cc(Br)cc2c1OCC2	-1.46
CCOC(=O)C(=CNc1nc2ccc(F)cc2s1)C(=O)OCC	0.63
Cn1c(Cn2c3ccccc3c3ccccc32)nnc1SCC(=O)O	2.65
CCOc1ccc(Nc2cc(C)nc3ccc(OC)cc23)cc1	2.86
COc1cc2nc(-c3ccccc3)oc(=O)c2cc1OC	-0.18
O=C(Oc1ccc2c(=O)c(-c3ccccc3Cl)coc2c1)c1cccs1	0.61
CCSc1nnc2c(n1)OC(c1ccc(N(C)C)cc1)Nc1ccccc1-2 (configuration not stated)	1.35
CC(C)(C)c1csc(N/N=C/c2ccc(Cl)cc2)n1	1.77
